This passage reports manual score results from PubChem BioAssay AID623911 (Vanderbilt High Throughput Screening Facility, 2012).

Screen size: about 2,100 compounds; about 770 (37%) were called active. Some of the results follow. Unmarked numbers belong to inactive results.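 How the source made its calls: active means by-eye trace score of 1 for enhancers or -1 for inhibitors, so actives lie on both sides (some results past the limit were not filed as active); inactive means score 0, or 3 fluorescent, or 4 baseline rise.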

The target in this assay is G protein-activated inward rectifier potassium channel 2 (Homo sapiens) + G protein-activated inward rectifier potassium channel 1 (Homo sapiens) (UniProt P48051+P48549). Briefly: GIRK1/2 thallium flux modulators, retest, confirmation, cell-based, HEK293 rmGlu8/hGIRK1/2, FluoZin-2 (AID 623911). The conditions noted are these: HEK293 rmGlu8/hGIRK1/2, thallium flux FluoZin-2; actives lie on both sides; glutamate co-added at its EC20 level.
Sequence of G protein-activated inward rectifier potassium channel 2 (Homo sapiens) + G protein-activated inward rectifier potassium channel 1 (Homo sapiens) (P48051 whole entry, looked up): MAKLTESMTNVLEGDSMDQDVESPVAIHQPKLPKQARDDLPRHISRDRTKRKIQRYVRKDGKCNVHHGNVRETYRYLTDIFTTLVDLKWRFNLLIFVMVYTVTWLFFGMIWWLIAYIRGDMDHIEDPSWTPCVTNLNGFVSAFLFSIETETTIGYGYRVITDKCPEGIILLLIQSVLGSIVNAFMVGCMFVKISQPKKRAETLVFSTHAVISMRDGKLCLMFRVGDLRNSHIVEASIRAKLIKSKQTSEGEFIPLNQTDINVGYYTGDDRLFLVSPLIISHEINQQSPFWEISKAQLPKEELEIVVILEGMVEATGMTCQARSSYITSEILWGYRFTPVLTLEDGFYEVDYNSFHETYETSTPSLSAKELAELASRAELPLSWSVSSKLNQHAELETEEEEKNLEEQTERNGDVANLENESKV
Sequence of G protein-activated inward rectifier potassium channel 2 (Homo sapiens) + G protein-activated inward rectifier potassium channel 1 (Homo sapiens) (P48549 whole entry, looked up): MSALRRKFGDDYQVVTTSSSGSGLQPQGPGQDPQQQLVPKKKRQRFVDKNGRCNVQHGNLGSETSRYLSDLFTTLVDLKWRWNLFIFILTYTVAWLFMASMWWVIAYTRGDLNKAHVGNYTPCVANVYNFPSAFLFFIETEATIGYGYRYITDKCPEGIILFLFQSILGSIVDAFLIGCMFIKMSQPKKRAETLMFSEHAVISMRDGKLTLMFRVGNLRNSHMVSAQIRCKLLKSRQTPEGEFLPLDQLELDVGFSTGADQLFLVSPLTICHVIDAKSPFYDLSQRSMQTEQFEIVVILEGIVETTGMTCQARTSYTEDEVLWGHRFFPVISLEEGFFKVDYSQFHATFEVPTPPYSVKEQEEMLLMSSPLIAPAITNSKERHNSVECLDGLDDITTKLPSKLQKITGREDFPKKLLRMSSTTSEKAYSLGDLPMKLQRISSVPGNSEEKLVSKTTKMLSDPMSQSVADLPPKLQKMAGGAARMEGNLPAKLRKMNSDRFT
For the compound `O=C1CC(C(F)(F)C(F)(F)C(F)(F)F)=Nc2ccccc2N1`, the manual score was 0.
As for `S=c1[nH]nc(-c2ccco2)n1/N=C/c1ccc(Br)s1`, the figure is 0.
Consider `COc1ccc2nc(/N=C/c3c(C)[nH]n(-c4ccc(C)cc4)c3=O)sc2c1`, for which the manual score was 1 (active).
As for `Cc1ccc(C(=O)c2ccc(N3CCOCC3)c(F)c2)cc1`, the figure is 0; as for `C/C(=N\NC(=O)c1ccc(Cl)cc1)c1ccc(Br)s1`, 0.5; as for `C=CCNc1nc(N2CCCC2)nc2ccccc12`, -1 (active).
In the case of `CCc1cccc(NC(=O)NC2CCCCC2)c1`, the manual score is 0.5.
Consider `CC(C)C(=O)Nc1cccc(NC(=O)c2cc3ccccc3o2)c1`, for which the manual score was 0.
As for `CC(C)(C)c1ccc(CN2C3=NCCCN3c3ccccc32)cc1`, the figure is -1 (active); as for `CSC1=NSC2=NC(=O)/C(=C/c3coc4ccccc4c3=O)C(=N)N12`, 3; as for `C=CCNC(=S)NNC(=O)COc1ccc(Cl)cc1Cl`, 0.
On to `O=C(CC(=O)c1cc(Cl)ccc1O)c1ccccc1`, for which the manual score is 0.
Consider `Clc1ccc2[nH]c3c(NCC4CCCO4)ncnc3c2c1` (centres undefined), for which the manual score was 0.
On to `Cc1ccc(C(C(=O)NC2CCCC2)N2CCCC(C)C2)cc1` (centres undefined), for which the manual score is -1 (active).
`CCN(CC)c1ccc2cc(-c3nnc(-c4ccccc4)o3)c(=O)oc2c1`: the manual score was 3.
As for `Cc1sc2nc(C3CC3)nc(SCC(=O)N3CC(=O)Nc4ccccc43)c2c1C`, the manual score was 0.
The figure for `CCOCc1c(C(=O)OCC(=O)Nc2ccc(C)c(S(=O)(=O)N(C)C)c2)oc2ccccc12` is 1 (active).
Regarding `CNC(=S)N/N=C(\C)c1ccc(Cl)s1`, the manual score was 1 (active).
`O=C(COc1ccccc1)NC(=S)Nc1ccc2c(c1)Cc1ccccc1-2`: the manual score is 0.
As for `CC(CCc1ccccc1)NC(=O)N1CCOCC1` (centres undefined), the figure is 0; as for `FC(F)(F)c1cnc(NNC(=S)Nc2ccc(Cl)cc2)c(Cl)c1`, 1 (active).
As for `Cc1ccc(C(=O)NNC(=S)NC(=O)COc2ccccc2)cc1`, the figure is 1 (active); as for `CC(=O)C1=C(C)NC(SCc2ccc(C#N)cc2)=C(C#N)C1c1ccco1` (centres undefined), -1 (active).
On to `O=C(CSc1nnnn1-c1cccc2c1CCCC2)NC1CCCC1`, for which the manual score was -0.5.
For `CC12CCC(C(=O)N(CSC(=S)N/N=C\c3ccccc3O)C1=O)C2(C)C` (centres undefined), the manual score was 1 (active).
Regarding `CN1CCN(C(=O)c2sc(=S)n(-c3ccccc3)c2N)CC1`, the manual score is 0.
The figure for `C=C(C)CNC(=S)Nc1nc2c(cc1C(=O)OCC)CCCC2` is 1 (active); for `S=c1[nH]cnc2scc(-c3ccccc3)c12` it is 1 (active).
The figure for `COc1ccccc1CNC(=O)c1c(N)n(CCCN2CCOCC2)c2nc3ccccc3nc12` is 0; for `CCCCCNc1nc(-c2ccccc2)cs1` it is 0; for `Cc1cc(=O)n2[nH]c(C)c(-c3ccccc3)c2n1` it is 0.5.
With `CC12CCC(C(=O)N(CSC(=S)N/N=C\c3ccccc3)C1=O)C2(C)C` (centres undefined), the manual score is 1 (active).
Take `COc1ccc(S(=O)(=O)N(CCc2ccccc2)CC(=O)O)cc1`: the manual score is 0.
In the case of `O=C(CC(=O)c1ccccc1O)c1cccc(F)c1`, the manual score was 1 (active).
For the compound `O=C(NC(=S)Nn1cnc2c(cnn2-c2ccccc2)c1=O)c1ccc(Oc2ccccc2)cc1`, the manual score was 0.
The figure for `CCOC(=O)CSc1nc(C)c2cc(OC)ccc2n1` is 0; for `Cc1ccc(C)c(Nc2c([N+](=O)[O-])cc(C(=O)N3CC(=O)Nc4ccccc43)cc2[N+](=O)[O-])c1` it is 0; for `Cc1ccc(OCC(=O)Nc2ccc(C)c(S(=O)(=O)N3CCCCC3)c2)c([N+](=O)[O-])n1` it is 1 (active).
On to `O=C(NCc1ccccc1)c1ccc2c(=O)n(CCCN3CCCC3=O)c(=S)[nH]c2c1`, for which the manual score is 0.
The figure for `COc1cccc(N(CC(=O)NCc2cccnc2)S(C)(=O)=O)c1` is 0; for `CC(Oc1ccc(Cl)cc1)C(=O)N/N=C/c1ccsc1` (centres undefined) it is 1 (active); for `CC1CCN(c2ccc(/C=N/n3nnnc3N)cc2[N+](=O)[O-])CC1` it is 0.
Consider `CCC(=O)Oc1oc(-c2ccccc2)nc1C=Nc1ccccc1OC`, for which the manual score was 0.
The figure for `N#CC1=C(N)Oc2n[nH]c(-c3cccs3)c2C1c1ccoc1` (centres undefined) is 0; for `CCC1CCCCN1CCCn1c(=S)[nH]c2ccccc2c1=O` (centres undefined) it is 0; for `O=C(/C=C/c1ccccc1)C1C(=O)c2ccccc2C1=O` it is 1 (active).
In the case of `CCOC(=O)c1oc2nc(C(C)C)c3c(c2c1N)CC(C)(C)OC3`, the manual score is 0.
`C=CCNCc1cccn1-c1sc2c(c1C#N)CCCC2`: the manual score is -1 (active).
As for `Cn1c(CNc2nc3ccccc3n2CCN2CCCCC2)nc2ccccc21`, the figure is -1 (active).
In the case of `CC(Cc1cccs1)NC(=O)Nc1ccc(Cl)cc1` (centres undefined), the manual score was 0.5.
As for `COc1ccc(N(CC(=O)NC2CCCC2)C(=O)Cn2nnc(-c3ccc(C)cc3)n2)cc1`, the figure is 0; as for `COc1ccc(C)cc1NC(=O)NCCC1=CCCCC1`, 1 (active); as for `CCCC1=C(C(=O)OCC)C(c2ccc(F)cc2)n2ncnc2N1` (centres undefined), 0.
As to `CCOC(=O)CSc1nc2c(sc(=S)n2-c2ccccc2OC)c(=O)n1Cc1ccco1`, the manual score was -1 (active).
On to `COc1cccc(NC(=S)N/N=C2/CCCCc3ccccc32)c1`, for which the manual score was 0.5.
Consider `Cc1ccc(NC(=S)N=Nc2c(O)n(C)c3ccc(S(=O)(=O)N4CCOCC4)cc23)cc1`, for which the manual score is 0.
As for `O=C(NC(=S)N1CCN(Cc2ccc3c(c2)OCO3)CC1)c1cccc(Br)c1`, the figure is 1 (active).
For `CC1(C)Cc2nc(NCCN3CCOCC3)c(C#N)cc2CO1`, the manual score was 0.
Take `COc1cc(NC(=O)C(=O)NNC(=O)C2CCCCC2)c(OC)cc1Cl`: the manual score was 1 (active).
The figure for `O=C(CSc1nc(-c2ccccc2)cc(=O)[nH]1)N1CCc2ccccc21` is 0; for `O=c1[nH]c(NCCO)nc2c1C1(CCCCC1)Cc1ccccc1-2` it is 0.
As for `Cc1ccc(Cl)cc1NC(=S)NCc1cccn1C`, the figure is 1 (active); as for `COc1ccc(-c2c3c(=O)n(C)c(=O)n(C)c3cn2-c2ccccc2)cc1`, 0.
On to `Cc1ccc(C)c(NC(=S)c2nc3ccccc3s2)c1`, for which the manual score was 0.
The figure for `O=C(NC(=S)Nc1cc([N+](=O)[O-])ccc1Cl)c1ccccc1` is 0; for `Cc1cc(=S)[nH]c2c(C)cccc12` it is 1 (active).
In the case of `OC(CNCC1CCCO1)Cn1c2ccc(Br)cc2c2cc(Br)ccc21` (centres undefined), the manual score is 0.
The figure for `CC(C)OC(=O)c1c(NS(=O)(=O)c2ccccc2)sc2c1CCCC2` is 1 (active).
The figure for `CC(=O)c1c(C(C)=O)c(C)n(-c2nc(-c3cccs3)c(C)s2)c1C` is -1 (active).
